Source: PubChem BioAssay
For some of these results: Results with a measured potency or affinity are listed apart. Activity calls are given as the source filed them.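 Rule for the calls, unless noted: active = membrane potential signal rise above negative control mean plus 3 SD in both duplicates, also active in the earlier TRPC4 screen; inactive = the rest.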

Assays:
[1] = system: TRPC4 beta (transient receptor potential cation channel C4), mouse; assay: TRPC4 cation channel opening, retest – cell-based, Fluo4 calcium, HEK293 TRPC4beta/mu-opioid, duplicates, 10 µM, confirmation (AID 2426;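 active = fluorescence ratio normalized to control raised more than 50% in primary screen plus both repeat runs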); conditions: Fluo4 calcium fluorescence, at 10 µM; stronger effect = higher value
[2] = system: transient receptor potential cation channel C4 beta (TRPC4), mouse; assay: TRPC4 cation channel opening, second retest – cell-based, second round, Fluo4, HEK293 TRPC4beta/mu-opioid, 1 µM, confirmation (AID 2461;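 active = primary screen active and over 50% activation in each of two duplicate runs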); conditions: Fluo4 calcium fluorescence, at 1 µM; stronger effect = higher value
[3] = system: TRPC4 (transient receptor potential cation channel C4 beta), mouse; assay: potentiation of DAMGO EC20 TRPC4 response – cell-based, second round, Fluo-4, HEK293 TRPC4beta/mu-opioid, 1 µM, confirmation (AID 2554;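 active = primary screen hit whose fluorescence ratio, in both repeats, exceeds the weak agonist control mean by 3 SD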); conditions: DAMGO EC20, Fluo-4 calcium flux, at 1 µM; stronger effect = higher value
[4] = system: TRPC4 beta (transient receptor potential cation channel C4), mouse; assay: potentiation of DAMGO EC20 TRPC4 response – cell-based, Fluo-4, HEK293 TRPC4beta/mu-opioid, confirmation (AID 2555;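 active = primary screen hit whose calcium fluorescence ratio, in both repeats, exceeds the weak agonist control mean by 3 SD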); conditions: DAMGO EC20, Fluo-4 calcium flux, at 10 µM; stronger effect = higher value
[5] = target: Short transient receptor potential channel 4 (Mus musculus) (UniProt Q9QUQ5); assay: blockers of DAMGO-evoked TRPC4 calcium flux – cell-based, Fluo4, HEK293 TRPC4beta/mu-opioid, confirmation (AID 2636;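 active = calcium signal cut by more than 3 SD below the full-agonist control yet still positive, in both repeats and the earlier primary screen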); conditions: at 10 µM; stronger effect = higher value
[6] = target: Short transient receptor potential channel 4 (Mus musculus) (UniProt Q9QUQ5); assay: blockers of DAMGO-evoked TRPC4 calcium flux – cell-based, second round, Fluo4, HEK293 TRPC4beta/mu-opioid, 1 µM, confirmation (AID 2637;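 active = calcium signal ratio cut to more than 3 SD under the fully stimulated control mean yet still positive, in both repeats and the primary screen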;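 for inhibition: percent of integrated ratio relative to wells lacking test compound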); conditions: at 1 µM; stronger effect = higher value
[7] = target: Short transient receptor potential channel 4 (Mus musculus) (UniProt Q9QUQ5); assay: calcium entry via TRPC4 opening agents – cell-based, HEK293 TRPC4/mu-opioid, Fluo-4 calcium, dose response (AID 434937;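 active = primary screen activator hit with a dose response curve and TRPC4 channel activation at any tested dose; inactive = no activation, no dose response, or not a primary hit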)
[8] = target: Short transient receptor potential channel 4 (Mus musculus) (UniProt Q9QUQ5); assay: potentiation of DAMGO-evoked TRPC4 calcium signal – cell-based, HEK293 TRPC4/mu-opioid, Fluo-4 calcium, EC20 DAMGO, dose response (AID 434941;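 active = earlier screen potentiator hit that boosts the TRPC4 ion channel at some dose, with a dose response; inactive = no potentiation, no dose response, or not a prior hit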;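 note: calcium entry triggered by an EC20 dose of DAMGO at the co-expressed mu-opioid receptor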)
[9] = target: Short transient receptor potential channel 6 (Mus musculus) (UniProt Q61143); assay: TRPC6 blockade by TRPC4 inhibitor hits – cell-based, HEK293, membrane potential dye, duplicate, selectivity assay for TRPC4 inhibitor project, confirmation (AID 434948;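 active = active in primary screen and both duplicates, each dropping signal beyond three positive-control SD with fluorescence still positive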); conditions: HEK293 TRPC6, membrane potential dye fluorescence, at 10 µM, stimulated with maximal-effect acetylcholine; stronger effect = higher value
[10] = target: Short transient receptor potential channel 6 (Mus musculus) (UniProt Q61143); assay: TRPC6 opening by TRPC4 activator hits – cell-based, HEK293, membrane potential dye, duplicate, selectivity assay for TRPC4 activator project, confirmation (AID 434950); conditions: HEK293 TRPC6, membrane potential fluorescence, at 10 µM; activation: stronger effect = higher value; outcome: activation
[11] = target: Short transient receptor potential channel 6 (Mus musculus) (UniProt Q61143); assay: positive modulators of mouse TRPC6 channel – HEK293 cells, membrane potential dye, duplicate, selectivity assay for TRPC4 potentiator project, confirmation (AID 434952;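 active = compound raising the membrane signal above positive-control mean plus 3 SD in both repeats, and a primary screen hit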); conditions: HEK293 TRPC6, membrane potential dye fluorescence, at 10 µM, maximal acetylcholine added after compound; stronger effect = higher value
[12] = target: Short transient receptor potential channel 4 (Mus musculus) (UniProt Q9QUQ5); assay: calcium flux activators in TRPC4/5HT1a cells, counter-screen for TRPC4 activator project, cell-based, second counter screen, HEK293 TRPC4/5HT1a, Fluo-4 (AID 434977;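 active = calcium signal rise above buffer-control mean plus 5 SD in both duplicates, and also a hit in the primary screen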); conditions: Fluo-4 calcium flux, at 10 µM; stronger effect = higher value
[13] = serotonin-gated TRPC4 signal block – cell-based, second counter screen, HEK293 TRPC4/5HT1a, Fluo-4, counter-screen for TRPC4 inhibitor project, confirmation (AID 434978;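 active = primary screen active whose calcium signal fell more than 3 SD beyond the full-serotonin control mean in both duplicate plates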;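 for outcome: serotonin given first at submaximal then at maximal dose after compound preincubation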); conditions: Fluo-4 calcium flux, at 10 µM, serotonin added to trigger calcium flux; stronger effect = higher value
[14] = system: TRPC4 (mouse), co-expressed with 5HT1a in HEK293; assay: enhancement of serotonin-evoked TRPC4 response – cell-based, second counter screen, HEK293 TRPC4/5HT1a, Fluo-4, counter-screen for TRPC4 potentiator project, confirmation (AID 434979;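 active = signal rise over 3 SD above mean of control wells given weak agonist, in both repeats and first screen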); conditions: Fluo-4 calcium flux, at 10 µM, serotonin added at its EC20 dose; stronger effect = higher value
[15] = nonspecific calcium rise without TRPC4 – cell-based, HEK293 mu-opioid receptor line, counter-screen for TRPC4 activator project, confirmation (AID 449723;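 active = hit in primary screen, with calcium signal over 5 SD above buffer well mean in both duplicates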;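 note: counter screen cells carry the mu-opioid receptor alone and lack TRPC4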); conditions: HEK293 mu-opioid cells, Fluo-4 calcium fluorescence, at 10 µM; stronger effect = higher value
[16] = nonspecific potentiation of DAMGO calcium response – cell-based, HEK293 mu-opioid receptor line, counter-screen for TRPC4 allosteric potentiator project, confirmation (AID 449724;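 active = calcium signal rise more than 3 SD above the low-dose agonist control mean, in both duplicate plates and the primary screen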); conditions: HEK293 mu-opioid receptor cells, Fluo-4 calcium flux, at 10 µM, compound added before EC20 DAMGO stimulus; stronger effect = higher value
[17] = nonspecific flux increase, KCNQ1-free cells – parental CHO cells, counter-screen for KCNQ1 potentiator project (AID 493006;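 active = duplicate-averaged activation above buffer control mean plus 5 SD of those controls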); conditions: parental CHO-K1 cells, FluxOR thallium flux, at 10 µM; stronger effect = higher value
[18] = target: Potassium voltage-gated channel subfamily KQT member 1 (Homo sapiens) (UniProt P51787); assay: enhancement of KCNQ1 channel thallium flux – FluxOR thallium flux, CHO cells, duplicates, confirmation (AID 493007;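 active = potentiation averaged over duplicate wells exceeding buffer-only control mean by more than 3 SD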;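 for outcome: cells depolarized by a potassium plus thallium sulfate stimulus after compound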;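 for potentiation: 0% = buffer-only wells and 100% = R-L3 activator control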); conditions: KCNQ1 cell line, FluxOR thallium flux fluorescence, at 10 µM; stronger effect = higher value, % of reference activator effect, buffer zero
[19] = target: Potassium voltage-gated channel subfamily KQT member 2 (Rattus norvegicus) (UniProt O88943); assay: KCNQ2 thallium flux enhancement – KCNQ2-CHO-K1 cells, selectivity assay for KCNQ1 potentiator project (AID 493009;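 active = mean duplicate potentiation above the buffer control mean plus 5 SD of buffer wells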;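 note: assay conditions were tuned for KCNQ1 rather than KCNQ2 modulators; signal is max minus min fluorescence divided by baseline after thallium stimulus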); conditions: FluxOR thallium flux fluorescence, at 10 µM; stronger effect = higher value, scaled: buffer 0, activator control 100
[20] = target: Short transient receptor potential channel 4 (Mus musculus) (UniProt Q9QUQ5); assay: block of DAMGO-driven TRPC4 calcium entry – cell-based, HEK293 TRPC4/mu-opioid, Fluo-4 calcium, dose response (AID 434942;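 active = primary screen inhibitor hit that blocks the TRPC4 channel at some tested dose, yielding a dose curve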)

Chain of Potassium voltage-gated channel subfamily KQT member 2 (Rattus norvegicus) (O88943 whole entry, looked up): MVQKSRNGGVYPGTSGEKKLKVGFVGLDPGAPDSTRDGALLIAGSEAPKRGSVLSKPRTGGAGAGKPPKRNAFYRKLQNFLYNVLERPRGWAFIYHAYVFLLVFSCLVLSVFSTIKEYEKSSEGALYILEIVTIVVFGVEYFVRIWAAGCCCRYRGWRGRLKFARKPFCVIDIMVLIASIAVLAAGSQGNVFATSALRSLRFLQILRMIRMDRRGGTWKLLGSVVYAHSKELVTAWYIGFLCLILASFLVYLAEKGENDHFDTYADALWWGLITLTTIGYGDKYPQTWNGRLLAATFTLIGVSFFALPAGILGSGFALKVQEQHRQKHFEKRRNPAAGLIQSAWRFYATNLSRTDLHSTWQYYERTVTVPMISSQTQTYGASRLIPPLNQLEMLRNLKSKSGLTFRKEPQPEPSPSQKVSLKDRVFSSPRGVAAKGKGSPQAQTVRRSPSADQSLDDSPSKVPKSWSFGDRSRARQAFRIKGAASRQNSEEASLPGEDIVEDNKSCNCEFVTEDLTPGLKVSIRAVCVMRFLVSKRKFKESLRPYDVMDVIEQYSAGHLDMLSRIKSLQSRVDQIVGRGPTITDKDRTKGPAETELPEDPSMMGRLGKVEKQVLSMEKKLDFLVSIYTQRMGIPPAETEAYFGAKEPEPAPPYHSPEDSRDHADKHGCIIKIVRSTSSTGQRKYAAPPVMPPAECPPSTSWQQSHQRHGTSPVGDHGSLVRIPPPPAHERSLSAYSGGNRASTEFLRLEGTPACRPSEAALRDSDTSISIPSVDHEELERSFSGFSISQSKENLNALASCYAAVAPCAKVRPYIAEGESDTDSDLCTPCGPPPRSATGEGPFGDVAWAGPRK
Chain of Short transient receptor potential channel 4 (Mus musculus) (Q9QUQ5 whole entry, looked up): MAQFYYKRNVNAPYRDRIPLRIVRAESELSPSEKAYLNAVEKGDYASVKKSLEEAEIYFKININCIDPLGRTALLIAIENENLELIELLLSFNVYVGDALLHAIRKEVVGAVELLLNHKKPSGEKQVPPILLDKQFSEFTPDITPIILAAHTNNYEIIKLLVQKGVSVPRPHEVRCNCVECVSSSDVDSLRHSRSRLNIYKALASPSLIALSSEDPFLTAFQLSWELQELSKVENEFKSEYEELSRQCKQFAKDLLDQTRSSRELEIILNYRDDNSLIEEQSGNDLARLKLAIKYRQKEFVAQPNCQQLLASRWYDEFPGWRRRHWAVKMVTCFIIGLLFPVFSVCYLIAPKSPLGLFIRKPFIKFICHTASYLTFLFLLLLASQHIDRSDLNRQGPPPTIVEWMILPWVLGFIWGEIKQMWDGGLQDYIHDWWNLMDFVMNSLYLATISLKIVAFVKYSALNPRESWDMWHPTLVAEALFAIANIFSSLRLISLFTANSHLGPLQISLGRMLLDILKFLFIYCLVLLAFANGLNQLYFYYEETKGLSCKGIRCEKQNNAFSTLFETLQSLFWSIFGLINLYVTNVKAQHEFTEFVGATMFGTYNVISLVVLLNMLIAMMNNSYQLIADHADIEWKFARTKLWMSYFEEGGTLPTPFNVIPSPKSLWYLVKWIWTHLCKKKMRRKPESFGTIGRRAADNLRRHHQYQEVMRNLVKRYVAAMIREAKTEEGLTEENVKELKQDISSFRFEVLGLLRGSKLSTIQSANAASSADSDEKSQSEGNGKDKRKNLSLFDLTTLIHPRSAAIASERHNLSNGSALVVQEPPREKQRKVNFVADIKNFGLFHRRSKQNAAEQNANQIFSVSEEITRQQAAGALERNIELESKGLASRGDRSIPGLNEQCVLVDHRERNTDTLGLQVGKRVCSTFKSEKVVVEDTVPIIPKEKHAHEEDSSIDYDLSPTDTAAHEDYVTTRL
Chain of Potassium voltage-gated channel subfamily KQT member 1 (Homo sapiens) (P51787 whole entry, looked up): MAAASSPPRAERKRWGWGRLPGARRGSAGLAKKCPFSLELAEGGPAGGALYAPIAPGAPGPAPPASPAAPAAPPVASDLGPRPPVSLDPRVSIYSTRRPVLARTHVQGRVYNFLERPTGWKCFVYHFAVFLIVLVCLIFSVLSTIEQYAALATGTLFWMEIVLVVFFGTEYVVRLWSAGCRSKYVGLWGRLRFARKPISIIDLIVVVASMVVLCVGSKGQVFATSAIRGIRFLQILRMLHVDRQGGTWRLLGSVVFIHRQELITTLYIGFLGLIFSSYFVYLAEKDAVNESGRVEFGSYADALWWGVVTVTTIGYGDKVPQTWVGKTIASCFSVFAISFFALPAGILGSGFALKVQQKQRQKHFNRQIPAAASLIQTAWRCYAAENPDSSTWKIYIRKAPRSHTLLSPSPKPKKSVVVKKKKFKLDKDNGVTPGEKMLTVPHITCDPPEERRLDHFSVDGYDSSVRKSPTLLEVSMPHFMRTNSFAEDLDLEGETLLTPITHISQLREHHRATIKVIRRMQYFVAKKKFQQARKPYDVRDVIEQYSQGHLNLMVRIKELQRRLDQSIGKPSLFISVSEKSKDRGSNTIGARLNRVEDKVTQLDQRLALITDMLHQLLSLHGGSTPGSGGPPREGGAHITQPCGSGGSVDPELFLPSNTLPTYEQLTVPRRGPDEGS
Chain of Short transient receptor potential channel 6 (Mus musculus) (Q61143 whole entry, looked up): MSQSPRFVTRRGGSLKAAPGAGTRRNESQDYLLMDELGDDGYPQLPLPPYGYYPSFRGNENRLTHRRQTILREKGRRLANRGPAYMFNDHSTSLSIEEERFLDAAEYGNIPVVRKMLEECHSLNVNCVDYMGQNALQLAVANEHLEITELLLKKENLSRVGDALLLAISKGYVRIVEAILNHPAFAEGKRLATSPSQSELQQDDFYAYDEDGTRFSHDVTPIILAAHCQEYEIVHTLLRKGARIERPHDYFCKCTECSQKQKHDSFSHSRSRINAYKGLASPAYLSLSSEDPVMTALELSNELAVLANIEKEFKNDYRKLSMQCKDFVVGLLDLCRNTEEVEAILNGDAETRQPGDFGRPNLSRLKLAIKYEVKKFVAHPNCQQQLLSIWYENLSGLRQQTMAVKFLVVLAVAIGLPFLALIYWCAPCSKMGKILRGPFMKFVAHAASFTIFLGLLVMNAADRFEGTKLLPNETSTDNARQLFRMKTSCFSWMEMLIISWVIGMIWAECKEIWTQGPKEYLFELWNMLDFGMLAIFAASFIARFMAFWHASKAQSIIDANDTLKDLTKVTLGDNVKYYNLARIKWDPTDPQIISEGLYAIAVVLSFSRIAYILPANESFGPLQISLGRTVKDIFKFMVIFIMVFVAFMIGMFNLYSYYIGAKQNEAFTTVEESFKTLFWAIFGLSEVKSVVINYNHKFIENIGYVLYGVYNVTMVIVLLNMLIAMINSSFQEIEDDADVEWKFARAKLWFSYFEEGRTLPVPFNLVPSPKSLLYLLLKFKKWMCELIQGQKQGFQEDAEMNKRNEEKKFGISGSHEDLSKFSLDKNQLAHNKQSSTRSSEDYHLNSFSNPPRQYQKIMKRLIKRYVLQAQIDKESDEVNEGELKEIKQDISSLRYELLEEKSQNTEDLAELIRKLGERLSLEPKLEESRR

CC(=O)C1=C(S(=O)(=O)c2ccc(C)cc2)CS(=O)(=O)C1
inactive: outcome [1] | outcome [2] | outcome [3] | outcome [4] | outcome [7] | outcome [8] | outcome [9] | outcome [10] | outcome [11] | outcome [12] | outcome [14] | outcome [15] | outcome [16] | outcome [17] | outcome [18]
active: inhibition [5] 74% | inhibition [6] 39% | inhibition [13] 12.2% | potentiation [19] 200%

O=C(CCN1CCN(Cc2ccccc2)CC1)Nc1ccc(OCc2ccccc2)cc1
inactive: outcome [1] | outcome [2] | outcome [3] | outcome [5] | outcome [6] | outcome [7] | outcome [20] | outcome [9] | outcome [10] | outcome [11] | outcome [12] | outcome [13] | outcome [15] | outcome [16]
active: potentiation [4] 12% | potentiation [14] 25.1%

CCCCn1c(SCC(=O)N2c3ccccc3Sc3ccccc32)nc2c1c(=O)n(C)c(=O)n2C
inactive: outcome [1] | outcome [2] | outcome [5] | outcome [6] | outcome [7] | outcome [20] | outcome [9] | outcome [10] | outcome [11] | outcome [12] | outcome [13] | outcome [15] | outcome [16]
active: potentiation [3] 8% | potentiation [4] 97% | potentiation [14] 93.4%

Cc1ccc(N2CCN(C(=O)c3ccccc3F)CC2)c(C)c1
inactive: outcome [1] | outcome [2] | outcome [3] | outcome [4] | outcome [7] | outcome [8] | outcome [9] | outcome [10] | outcome [11] | outcome [12] | outcome [14] | outcome [15] | outcome [16]
active: inhibition [5] 84% | inhibition [6] 41% | inhibition [13] 26.6%

CCOc1ccc(-n2c(SCC(=O)O)nc3sc4c(c3c2=O)CCCC4)cc1
inactive: outcome [1] | outcome [2] | outcome [3] | outcome [4] | outcome [5] | outcome [6] | outcome [7] | outcome [20] | outcome [9] | outcome [10] | outcome [11] | outcome [12] | outcome [13] | outcome [15] | outcome [16]
active: potentiation [14] 16.4%

Cc1cc(OCC(=O)N(C(C)C)C(C)C)cc(C)c1Br
inactive: outcome [1] | outcome [2] | outcome [3] | outcome [5] | outcome [6] | outcome [7] | outcome [20] | outcome [9] | outcome [10] | outcome [11] | outcome [12] | outcome [13] | outcome [15] | outcome [16]
active: potentiation [4] 22% | potentiation [14] 31.9%

COc1cc(NS(=O)(=O)c2ccc3ccccc3c2)c2ncccc2c1
active: inhibition [5] 70% | inhibition [13] 23.4% | potentiation [18] 47% | potentiation [19] 154%
inactive: outcome [1] | outcome [2] | outcome [3] | outcome [4] | outcome [6] | outcome [7] | outcome [8] | outcome [9] | outcome [10] | outcome [11] | outcome [12] | outcome [14] | outcome [15] | outcome [16] | outcome [17]

CC(C1CC2CCC1C2)n1c(-c2cccs2)n[nH]c1=S (stereo not drawn)
active: inhibition [5] 54% | inhibition [13] 34% | potentiation [18] 48% | potentiation [19] 148%
inactive: outcome [1] | outcome [2] | outcome [3] | outcome [4] | outcome [6] | outcome [7] | outcome [8] | outcome [9] | outcome [10] | outcome [11] | outcome [12] | outcome [14] | outcome [15] | outcome [16] | outcome [17]

Cc1cc(-c2ccc(C)c(S(=O)(=O)N3CCN(c4ccccn4)CC3)c2)on1
active: potentiation [4] 18% | potentiation [14] 16.4%
inactive: outcome [1] | outcome [2] | outcome [3] | outcome [5] | outcome [6] | outcome [7] | outcome [20] | outcome [9] | outcome [10] | outcome [11] | outcome [12] | outcome [13] | outcome [15] | outcome [16]

Cc1nc2c3cc(Cl)ccc3n(CCN3CCCCC3)c2s1
active: inhibition [5] 72% | inhibition [9] 39.5% | inhibition [13] 28.7%
inactive: outcome [1] | outcome [2] | outcome [3] | outcome [4] | outcome [6] | outcome [7] | outcome [8] | outcome [10] | outcome [11] | outcome [12] | outcome [14] | outcome [15] | outcome [16] | outcome [17] | outcome [18] | outcome [19]

CN(C)CC(CCC(CN(C)C)C(O)(c1ccccc1)c1ccccc1)C(O)(c1ccccc1)c1ccccc1 (stereo not drawn)
inactive: outcome [1] | outcome [2] | outcome [3] | outcome [4] | outcome [5] | outcome [6] | outcome [7] | outcome [8] | outcome [9] | outcome [10] | outcome [11] | outcome [12] | outcome [13] | outcome [14] | outcome [15] | outcome [16] | outcome [17] | outcome [18] | outcome [19]

COc1ccc(CN2CCN(Cc3ccccc3F)CC2)c(OC)c1
active: inhibition [5] 89% | inhibition [13] 30.4%
inactive: outcome [1] | outcome [2] | outcome [3] | outcome [4] | outcome [6] | outcome [7] | outcome [8] | outcome [9] | outcome [10] | outcome [11] | outcome [12] | outcome [14] | outcome [15] | outcome [16]

O=C(NCc1ccccc1)C1=C[C@H](c2ccc(C(F)(F)F)cc2)C[C@H](OCc2ccc(CO)cc2)O1
inactive: outcome [1] | outcome [2] | outcome [3] | outcome [5] | outcome [6] | outcome [7] | outcome [20] | outcome [9] | outcome [10] | outcome [11] | outcome [12] | outcome [13] | outcome [15] | outcome [16]
active: potentiation [4] 51% | potentiation [14] 111%
